From ChEMBL document CHEMBL4513216, “Probing the Open Global Health Chemical Diversity Library for Multistage-Active Starting Points for Next-Generation Antimalarials” (ACS Infect Dis, 2020)
Among all 69,000 compounds or so, about 8,600 (12%) showed an effect of 50% or more. This excerpt belongs to a sample that is enriched for strong results.

System: Plasmodium berghei
Test: Screen against P. berghei liver stage (PbLuc), transformed with Luciferase, at 10uM
Assay type: functional, HepG2
Settings: tested at 10 uM

Row | SMILES | INHIBITION
1 | Cc1cc(C(=O)NS(C)(=O)=O)c(C)n1-c1ccccc1 | 37.9%
2 | N#CCSCCCN1CCCN(C(=O)c2ccccc2)CC1 | 50.1%
3 | O=C(C1CCCO1)N1CCC(n2cc(-c3ccc(F)cc3)nn2)CC1 (centres undefined) | -10.9%
4 | O=C1CN(C(=O)C2CN(c3cccc(F)c3)CCO2)CCN1 (centres undefined) | 13.35%
5 | C[C@H]1C(=O)NC[C@H]2CN(CCc3ccccc3)C[C@H]21 | -23.3%
6 | Cc1nc(C)n(CC2CCCN2CCOc2ccc(F)cc2)n1 (centres undefined) | -32%
7 | Cc1nc(C)n(C2CCCN(C(=O)c3c(C)nn4cccnc34)C2)n1 (centres undefined) | 26.4%
8 | COc1cccc(CC(=O)N2CCC3(CC2)OCCCC3O)c1OC (centres undefined) | 69.7%
9 | CN(C)C(=O)N[C@H]1CN(C2CCOCC2)[C@@H]2CCCO[C@H]12 | 43.8%
10 | Cc1c(NC(=O)C(C)N(C)C)c(=O)n(-c2ccccc2)n1C (centres undefined) | -45.8%
11 | Cn1cc(CN2CCOC3(CCCN(c4cccc(F)c4)C3)C2)cn1 (centres undefined) | 73%
12 | Cc1nc(CN(CCS(C)(=O)=O)C(C)(C)C)no1 | 12.9%
13 | CN(C)C(=O)N1CC[C@@H](O)[C@@H]1Cc1ccccc1 | -14.7%
14 | O=C(c1ccc(Cl)cc1)N1CC2(CCNC2)OCc2ccccc21 (centres undefined) | 39.1%
15 | COc1cccc(S(=O)(=O)N2CCCCC2CCN2CCOCC2)c1 (centres undefined) | 22.6%
16 | Cc1ccc(N(CC(=O)N2CCCCC2)C(=O)C2COCCO2)cc1 (centres undefined) | 11.6%
17 | c1cnc(N2CCO[C@H]3[C@H](OCc4cccnc4)CC[C@@H]32)nc1 | 21.5%
18 | CCn1cnnc1CNC(=O)c1cc(F)ccc1OC | 29.7%
19 | COC1(CNC(=O)c2ccoc2)CCSC1 (centres undefined) | 14.2%
20 | CN1CCOC(CNCc2c(Cl)nc3ccccn23)C1 (centres undefined) | -2.43%
21 | NC(=O)C1(c2cnccn2)CCCN1Cc1cccc(Cl)c1 (centres undefined) | 15.9%
22 | CCc1nc2c(N3CCC4(CC3)CNC(=O)C4)ncnc2o1 | 9.91%

Row | SMILES | INHIBITION
23 | CN1CC(=O)N(c2cnn(C)c2)CC12CCN(Cc1cccs1)C2 (centres undefined) | 7.31%
24 | CCc1nc(C(=O)N2CCCCC2)nn1-c1ccccc1Cl | 12.7%
25 | OC(CN(Cc1ccccc1)Cc1ccncc1)c1cccs1 (centres undefined) | 7.11%
26 | COC1COC2(CCN(C(=O)c3ncccn3)CC2)C1 (centres undefined) | 37.8%
27 | CN(C1CCN(c2ccccn2)CC1)S(=O)(=O)c1cccs1 | 33%
28 | CNCc1cc(F)ccc1Oc1ccc(F)cc1 | 29.3%
29 | O=C(c1cnccn1)N1CCCC(c2cccc(-n3ccnc3)n2)C1 (centres undefined) | 50.1%
30 | COc1ccc(CCCN2C(=O)O[C@@H]3CN(C4CCOCC4)C[C@@H]32)cc1 | 34.9%
31 | CNC(=O)c1cnc(/C=C/c2ccc(OC)c(O)c2)s1 | 40.1%
32 | Cc1ccc(C)c2c(O)cc(CN3CCC(=O)NCC3C)nc12 (centres undefined) | 3.69%
33 | CCOc1ncccc1CNC(=O)Nc1ccc(OC)c(OC)c1 | -49.5%
34 | O=C(C1CCC1)N1C[C@@H]2CN(Cc3ccncc3)C(=O)[C@@H]2C1 | 50.3%
35 | Cc1ccc(-c2[nH]c3ccccc3c2C(=O)O)c(C)c1 | 31.7%
36 | CN1CCCC[C@@H]2[C@H]1[C@@H](c1ccccc1)CCN2C(=O)c1ccccc1 | 59.7%
37 | Cc1cc(O)c(OCC(=O)Nc2nc3c(s2)CCCC3)cn1 | 40%
38 | CCOc1ccccc1C(=O)NCc1nncn1C1CC1 | 11.4%
39 | Cc1cc(F)ccc1N1CCCC(NC(=O)CCc2ccncc2)C1 (centres undefined) | 29%
40 | CCNC(=O)[C@@H]1C[C@H](N)CN1C(=O)C1(c2ccc(OC)cc2)CCCC1 | -12.7%
41 | Cc1cc(NCCc2nc(C)c[nH]2)nc(-c2ccccc2O)n1 | 43.6%
42 | Cc1ccc(N2CCC(C(O)Cc3ccccc3)CC2)nn1 (centres undefined) | -2.97%
43 | Cc1ccc(N2C[C@H]3CCC[C@@]3(COc3cccnc3)C2)nn1 | -44.2%
44 | O=C1CC[C@H]2[C@H](CCN2C(=O)C2CCCO2)N1Cc1ccncc1 (some centres undefined) | 8.69%

Row | SMILES | INHIBITION
45 | CC(c1cccc(S(N)(=O)=O)c1)N(C)CCOc1ccccc1 (centres undefined) | 22.3%
46 | O=C1CC(c2ccncc2)C2(CCN(C(=O)c3cccs3)CC2)N1 (centres undefined) | 73%
47 | O=C1COC2(COCCN(Cc3ccsc3)C2)CN1c1ccoc1 (centres undefined) | 12.4%
48 | Cc1cnn(CC2CCCN2Cc2cc(C)on2)c1 (centres undefined) | 4.585%
49 | CC(C)C1CN(c2cccc(C#N)n2)CCCN1CC1CC1 (centres undefined) | 33.9%
50 | CCCc1cc(CN(C)C2CCSCC2)n[nH]1 | 50.1%
51 | O=C(NCc1cccs1)[C@H]1CO[C@H]2CCN(C3CCCC3)C[C@H]2C1 | 17.7%
52 | O=C(CSc1ccccn1)NCc1ccc2c(c1)CCC(=O)N2 | 35%
53 | CCc1cc(O)n2nc(C3CCN(C(=O)c4cccnc4)CC3)cc2n1 | 13.3%
54 | CC(OCC1CC1)C(=O)N1CCCN(Cc2nccn2C)CC1 (centres undefined) | 9.32%
55 | c1c[nH]c2nc(C3CCNC3)nc-2c1 (centres undefined) | 19.3%
56 | Cc1nc(C2CCCN2CC(=O)NCCOc2ccccc2)no1 (centres undefined) | 50.4%
57 | COc1cc(COCC2CCN(Cc3ccccn3)CC2)cc(OC)c1 | 6.54%
58 | CCN1CCN(C(=O)Cn2nc(C(F)(F)F)c(Br)c2C2CC2)CC1 | 30.8%
59 | O=C(C1CCOCC1)N1CCC2(CC1)CN(c1ccsc1)C(=O)CO2 | 74.2%
60 | O=C(c1ccco1)N1CC[C@H]2[C@H]1CCN2S(=O)(=O)C1CC1 | 58.7%
61 | CCOc1ccc(Cl)c(C(=O)NCCc2ncc[nH]2)n1 | 6.05%
62 | O=C(CCc1nccs1)N1CCN(c2cccnn2)CC1 | 1.77%
63 | COc1ccc(Nc2nc3c(C)nn(C)c3c(=O)n2C)cc1 | 9.04%
64 | CCOc1ccc(NC(C)=O)cc1S(=O)(=O)Nc1nnc(C)s1 | 21.8%
65 | Cc1csc(C2(NCc3nc(-c4ccco4)oc3C)CCCC2)n1 | 64.5%
66 | Cc1nc(C(C)C)sc1C(=O)N1CCC(N2CCSCC2)CC1 | 1.86%

Row | SMILES | INHIBITION
67 | Cc1ncoc1C(=O)N1C[C@H]2CCC[C@@]2(COCC2CCOCC2)C1 | 44.4%
68 | COc1ccc2cc(NC(=O)CCCNc3ncccn3)cnc2c1 | 46.1%
69 | CCC1C(=O)NCCN1c1ccnc(C(C)(C)C)n1 (centres undefined) | 26.8%
70 | O=C(c1ccco1)N1CCC2(CCCN(c3ncc(F)cn3)C2)C1 (centres undefined) | 43%
71 | O=C1CC(c2ccncc2)C2(CCN(Cc3ccc(F)cc3)CC2)N1 (centres undefined) | 1.71%
72 | Cc1nn(CCC#N)c(C)c1CCC(=O)N(C)C | 49.5%
73 | CCc1cnc(CCNC(C)CC(=O)Nc2cccc(C)c2C)s1 (centres undefined) | 15.6%
74 | O=C(NCC1CCOC1)c1ccc(-c2ccccc2)[nH]c1=O (centres undefined) | -26.6%
75 | COc1cccc(CC(=O)N2CCCC2c2nc(C)c(C)c(O)n2)c1 (centres undefined) | 50.8%
76 | Cc1cc2c(=O)n3c(nc2s1)CCN(C(=O)c1sc(C)nc1C)CC3 | 80.9%
77 | COc1ccccc1OCCNc1snc(Cl)c1C#N | 68.1%
78 | CSCc1cc(F)ccc1CNC(=O)N1CCC(CO)CC1 | 56.6%
79 | CC(Cc1ccco1)NC(=O)NCc1ncnn1C (centres undefined) | 86.2%
80 | CO[C@H]1CCN(Cc2c(C)noc2C)[C@@H]2CN(Cc3cccnc3)C[C@H]12 | 28.5%
81 | CNC(=O)[C@H]1C[C@H]2OCC[C@H]2N(Cc2cccc3ccccc23)C1 | -6.32%
82 | Cn1ccnc1CN1C[C@@H]2[C@@H](C1)OCC(=O)N2CC1CCCC1 | 39.8%
83 | N#Cc1ccccc1OCCN1CCC(C(=O)N2CCOCC2)CC1 | 70.3%
84 | Cc1cnc(C)c(Oc2ccc(Cl)c(CN3CCCC3)c2Cl)n1 | 90.3%
85 | COc1ccccc1C(=O)NS(=O)(=O)c1cncc(Br)c1 | 28.3%
86 | CC(C)NC(=O)N1CC[C@@H]2CN(Cc3ccccc3)S(=O)(=O)[C@@H]2CC1 | 31.8%
87 | NC(=O)NC(=O)CCSCc1cc(F)cc2cccnc12 | -28.9%
88 | Cc1ccc(C(=O)N2CCc3c(CNc4ncccn4)cncc3C2)o1 | -66.6%

Row | SMILES | INHIBITION
89 | O=c1c2ccccc2ncn1Cc1cc(C2CC2)[nH]n1 | 18.5%
90 | CN(C)Cc1nnc(C2CCN(c3ncccn3)CC2)n1C1CC1 | -12.1%
91 | CN1[C@@H]2CC[C@H]1CN(C(=O)CCc1csc(N)n1)CC2 | 50.3%
92 | Cc1cc(CN2CCN(C(=O)NCCc3csc(C)n3)CC2)on1 | -43.5%
93 | CN1[C@@H](C(=O)NCC2CC2)C[C@@H]2CN(Cc3ccoc3)C[C@@H]21 | 1.34%
94 | Cc1ccc(N2CC[C@@H]3CN(Cc4cccc(C)n4)C[C@@H]3C2)nn1 | -2.41%
95 | O=C1NCc2ccccc2CC12CCCN(Cc1ccsc1)C2 (centres undefined) | 14.3%
96 | Cc1nsc(N2CCN(CC(=O)NCc3cccnc3)CC2)n1 | -101%
97 | CSc1ncc(C(=O)N2C[C@@H]3CC[C@H]2CN(Cc2ccccc2)C3)cn1 | -9.76%
98 | OCCCNc1cccc(COC2CCCCC2)c1 | 17.5%
99 | O=C(c1cc(C2CC2)[nH]n1)N1CCN(Cc2ccc(Cl)cc2)CC1 | 74.7%
100 | O=C(Nc1cccc(Cl)c1)c1nn(C2CCS(=O)(=O)C2)c2c1CCCC2 (centres undefined) | 79.8%
101 | Cc1ccc(C)c(CN(C)Cc2nnc3ccccn23)c1 | 9.45%
102 | CC(C)(N)C(=O)N1CCCC(c2cncc(Oc3cccnc3)n2)C1 (centres undefined) | 41.2%
103 | CN(CCO)C[C@@H]1CN(C2CCN(c3ccccc3Cl)CC2)C[C@@H]1CO | 55.2%
104 | COCC1CN(Cc2ccoc2)Cc2cn(CC3CCCC3)nc21 (centres undefined) | 34.6%
105 | CCn1nc(CNC(C)(C)CO)c(-c2ccccc2)n1 | 20.9%
106 | Cc1cc(C)n(CC2CCCCN2CC(=O)Nc2nnc(C)s2)n1 (centres undefined) | -16.5%
107 | COc1ccc(CN2CCC3(CC(=O)N(c4cncnc4)C3)C2)cc1 (centres undefined) | 42.6%
108 | CCOC(=O)Cc1csc(NC(=O)c2cc3n(n2)CCCO3)n1 | -42.6%
109 | CN1CCN(C[C@@H]2CN(Cc3c(Cl)cncc3Cl)C[C@@H]2CO)CC1 | -56.2%
